# Most compounds without a hit are left out; they make up all but 4.1% or so of the library.
# hgDAF12 agonist: H. glycines DAF-12 receptor agonists, primary screen, cell-based, luminescence, HEK293, GAL4 fusion, UAS-luciferase; HEK293 GAL4-hgDAF12 UAS-luciferase reporter, agonist luminescence; normalized to butyrate control; Nuclear hormone receptor DAF-12 (Heterodera glycines), GAL4 fusion; activation, % at 6.8 µM; hit rate 1.8% among 370,000;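 active means activation above a cutoff set at the mean of all screened compounds plus 3 SD, cut at about 10% in these data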;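 further: 0% = DMSO wells and 100% = sodium butyrate wells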
# hcDAF-12 act: H. contortus DAF-12 nuclear receptor activators, primary screen, cell-based, luminescence, HEK293, lit1-tk-luc reporter | AID 652067, 2013 | activation, % at 6.8 µM | HEK293 hcDAF-12 lit1-tk-luc reporter; 0% DMSO, 100% Δ7-dafachronic acid | hit rate 1.4% among 370,000;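 active means activation above the mean of all tested compounds plus 3 SD, cut at about 5.5% in these data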;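 further: 100% = response to 3 µM Δ7-dafachronic acid high control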
# DAX1 inh-1: DAX1 (NR0B1) inhibitors on StAR promoter, primary screen, cell-based, luminescence, SF-1 (NR5A1), full-length DAX-1; HEK293T StAR-luciferase reporter, SF-1/DAX-1 repression relief; inhibition, % at 6.8 µM; hit rate 1.1% among 370,000;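 active means inhibition above the mean over all tested compounds plus 3 SD, cut at about 3.6% in these data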;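 further: 0% = DAX-1 cells with DMSO and 100% = cells lacking DAX-1 with DMSO; higher inhibition means more luminescence from relief of DAX-1 repression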
# DAX1 inh-2: DAX1 (NR0B1) inhibitors, primary screen, cell-based, HEK293, Gal4-DAX1, luciferase luminescence | AID 504766, 2011 | inhibition, % at 6.75 µM | hit rate 0.99% among 340,000 | Nuclear receptor subfamily 0 group B member 1 (Homo sapiens), P51843 | HEK293 Gal4-DAX1 luciferase reporter;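 active means inhibition above the mean over all tested compounds plus 3 SD, cut at about 4.2% in these data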;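 further: 0% = DAX1-transfected cells with DMSO and 100% = empty-vector control cells with DMSO; inhibition shows as a rise in luminescence from relieved DAX1 repression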
# Target sequence (P51843 207-470 limits assumed): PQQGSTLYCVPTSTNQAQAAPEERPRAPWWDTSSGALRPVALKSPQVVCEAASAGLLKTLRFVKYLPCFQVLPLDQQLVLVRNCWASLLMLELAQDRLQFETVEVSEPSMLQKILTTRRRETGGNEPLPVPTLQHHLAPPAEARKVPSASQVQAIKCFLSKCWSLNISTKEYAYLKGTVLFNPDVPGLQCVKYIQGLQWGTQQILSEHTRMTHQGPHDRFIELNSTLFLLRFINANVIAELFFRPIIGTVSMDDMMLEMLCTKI
# ssDAF12 agonist: S. stercoralis DAF-12 nuclear receptor activators, primary screen, cell-based, luminescence, HEK293, GRIP1 co-expression, lit1-tk-luc | hit rate 1% among 370,000 | HEK293 ssDAF-12/GRIP1 lit1-tk-luc reporter; % of 3 µM dafachronic acid response | activation, % at 6.8 µM;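 active means activation above the mean over all tested compounds plus 3 SD, cut at about 0.9% in these data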;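 further: 0% = DMSO-only wells and 100% = 3 µM delta7-dafachronic acid wells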
# hgDAF12 ag: H. glycines DAF-12 receptor agonists, confirmation, cell-based, luminescence, HEK293, GAL4-LBD fusion; shares compounds with hgDAF12 agonist; HEK293 GAL4-hgDAF12 luciferase reporter, agonist mode; percent of butyrate response; activation, % at 6.8 µM; hit rate 80% among 3,300; AID 743050, 2013;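 active means mean activation over triplicate wells above the hit cutoff derived from the earlier primary screen, cut at about 11% in these data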;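 further: 0% = DMSO low control and 100% = 2 mM sodium butyrate high control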
# LXR ag 2: LXR agonists, Gal4 luciferase reporter, confirmation, counter-screen for hgDAF-12 agonist project, cell-based, luminescence, HEK293, H. glycines campaign. shares compounds with hgDAF12 agonist. 24 h. activation, % at 6.8 µM. 3,300 tested, under 10 active. AID 743051, 2013;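 active means mean activation of the triplicate above a set limit carried over from the primary screen, none filed active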
# * = called active by the depositor; / = not tested or not shown.
SMILES,hgDAF12 agonist,hcDAF-12 act,DAX1 inh-1,DAX1 inh-2,ssDAF12 agonist,hgDAF12 ag,LXR ag 2
COc1ccc(C(=O)NC(=S)N2CCC(C)CC2)cc1Br,31.7*,0.2,0.7,1.2,-0.6,-1.1,0.0
CCOC(=O)C(C)(C)Sc1nc2c(cnn2-c2ccc(F)cc2)c(=O)[nH]1,-4.8,-1.0,0.0,1.1,-1.1,/,/
COc1ccc(C(=S)Nc2ccc(N(C)C)cc2)cc1,14.9*,5.5,4.0*,1.2,0.7,15.3*,0.6
CCN(CC)c1ccc(C2Nc3cccc4cccc(c34)N2)cc1,8.0,4.0,0.6,0.5,0.2,/,/
O=C(CSc1ccccn1)c1ccc(F)cc1,1.0,0.2,0.5,0.9,-0.6,/,/
COc1cc(-n2c(C)cc(O)cc2=O)ccc1Cl,2.5,1.0,-0.2,/,-0.4,/,/
C/C(CC(=O)Nc1ccc(Cl)cc1C(F)(F)F)=N\NC(=O)c1ccccn1,15.4*,3.7,2.3,-0.1,-0.1,6.5,0.2
c1ccc(CNn2nnc3ccccc32)cc1,13.9*,-1.1,1.9,/,-0.6,11.5*,0.3
CCOC(=O)COc1ccccc1C(=O)c1cnn(-c2ccccc2)c1,13.7*,4.0,0.5,0.4,0.1,5.4,0.1
Cc1cccc(NC(=O)CSc2nccn2Cc2ccco2)c1,14.0*,2.0,3.9*,2.3,-0.8,13.0*,0.5
CCSc1nnc(NC(=O)c2ccc3c(c2)OCO3)s1,6.5,1.5,1.7,1.8,0.3,/,/
CCCc1cc(C(=O)Nc2cc(Br)ccc2O)no1,14.9*,2.6,-1.3,-0.5,-1.5,5.9,0.3
CCCC(=O)Oc1cccc(C2NC(=O)c3ccccc3O2)c1 (stereo not drawn),-0.1,-2.5,0.1,2.1,0.6,/,/
O=C(NCCc1ccccc1)Nc1ccc2c(c1)OCO2,16.3*,3.1,3.5,2.0,0.7,16.6*,0.6
Cc1ccc(-c2nc3c4ccccc4ccn3c2Cc2cccc(F)c2)cc1,2.2,3.9,0.7,/,0.3,/,/
O=C(N/N=C/c1ccccn1)c1ccco1,10.3,0.0,1.3,1.9,-0.3,/,/
O=C1c2ccccc2C(=O)N1CCc1c[nH]c2ccccc12,19.1*,2.0,3.6*,13.4*,0.8,12.9*,0.7
COC(=O)c1ccc(-c2ccc(Cl)cc2)nc1C,14.5*,4.8,4.3*,2.1,0.3,20.0*,0.9
O=C(NC1CCCCC1)C(c1ccccc1)n1c(=O)c(-c2ccco2)nc2ccccc21 (stereo not drawn),0.1,-0.6,-0.2,/,-1.2,/,/
O=C1CCC[C@H]2Cc3nc4cc5c(cc4cc3C[C@]23CCCN13)OCO5,4.5,0.8,/,/,-1.3,/,/
c1ccc(-c2nc3ccccc3c3nc4ccccc4n23)cc1,-1.5,-2.9,-0.3,1.2,-2.0,/,/
C=CCN=Cc1sc2ccc(OCC)cc2c1O,14.4*,5.6*,2.7,/,-0.3,10.4,0.5
O=C(NCc1ccccc1)C(c1ccncc1)n1c(=O)c(-c2ccco2)nc2ccccc21 (stereo not drawn),2.3,-0.4,0.8,/,-0.8,/,/
Cc1ccc2nc(-c3ccc(NC(=O)COC(=O)c4ccco4)cc3)sc2c1,21.3*,4.5,4.1*,1.5,0.1,19.3*,0.9
Cc1c(NC(=S)NC(=O)c2cccc3ccccc23)cccc1C(=O)O,-0.8,-1.9,0.9,0.4,-1.3,/,/
SMILES,hgDAF12 agonist,hcDAF-12 act,DAX1 inh-1,DAX1 inh-2,ssDAF12 agonist,hgDAF12 ag,LXR ag 2
CCN(CC)CCCn1c2c(c(SCC(=O)Nc3nc(C)cs3)nc1=O)CCC2,3.9,-0.9,1.6,-1.0,-0.5,/,/
COc1cccc(C(=O)Nc2ccc(C3CC3(Cl)Cl)cc2)c1 (stereo not drawn),18.8*,2.0,2.6,0.2,1.2*,17.8*,0.7
O=C(Nc1cccnc1)c1ccc(Oc2ccccc2)cc1,14.4*,2.4,1.1,2.4,-0.1,14.9*,0.8
Cc1nc(NC(=O)c2ccccc2)sc1C,13.6*,3.4,2.5,2.7,1.0*,15.9*,0.8
COc1ccc2c(c1OC)C(=O)OC2Nc1nc(-c2cc3ccccc3oc2=O)cs1 (stereo not drawn),18.1*,5.3,4.3*,0.3,0.7,17.4*,0.8
Cc1nn(-c2cccc([N+](=O)[O-])c2)c(N)c1-c1ccccc1,14.5*,0.8,1.4,1.1,-1.0,11.0*,0.3
CN(CC(=O)N1CCc2ccccc21)S(=O)(=O)c1cccs1,13.4*,2.9,2.6,2.2,0.2,11.8*,0.6
O=C(NCc1ccco1)c1cc(-c2ccc(F)cc2)on1,16.6*,1.8,1.7,2.3,-0.9,14.9*,0.3
O=C(CNc1nnnn1-c1ccccc1)N1CCCC1,-2.0,2.6,0.1,/,-0.9,/,/
COc1ccc(/C=C/c2nnc(NC(C)=O)s2)cc1,14.5*,5.5,2.6,2.2,0.4,16.0*,0.8
O=C(O)c1ccc(-c2noc(-c3cccc(Cl)c3)n2)cc1,0.9,-0.2,-0.1,-0.1,-1.3,/,/
O=C(c1ccco1)N1CCN(c2ncccn2)CC1,7.1,-0.5,1.5,1.1,-1.3,/,/
Cc1cccc(NC(=S)NCCc2ccccc2)c1C,-0.2,0.9,-0.2,-0.9,-1.8,/,/
COc1cccc(C(=O)NCCSc2ccc(F)cc2)c1,14.0*,3.2,2.7,0.3,0.1,11.5*,0.4
O=C(Nc1ccc2c(c1)OCCO2)NC1CCCCC1,13.5*,5.2,2.5,0.0,0.5,16.4*,0.7
CN(C)c1ccc(C(=O)NC2CCCCN(Cc3ccc(Cl)cc3)C2=O)cc1 (stereo not drawn),7.5,2.8,0.8,/,-0.8,/,/
CCCCOc1ccc(C(=O)NC2CCCCN(Cc3ccc(Cl)cc3)C2=O)cc1 (stereo not drawn),-2.3,-4.5,-1.9,/,-1.3,/,/
Cc1cc2c(c(=O)o1)[C@@]1(C(=O)N(C)c3cccc(Br)c31)C1=C(CCCC1=O)O2,1.0,0.8,0.0,/,-0.7,/,/

# Compound activity deposited in PubChem BioAssay by The Scripps Research Institute Molecular Screening Center.
